{
  "source": "PubChem BioAssay (NCATS)",
  "note": "Inconclusive results are not listed. Activity calls are given as the source filed them. Calls come from the whole dose curve; as a rule, active = well fitted curve in the direction sought with a large enough effect; inconclusive = small, poorly fitted or top-dose-only effect, or another doubt; inactive = no such curve, though single readings can be large; an effect the other way counts as inactive or inconclusive.",
  "data": [
    {"test_system": "not listed separately", "test": "Primary qHTS for inhibitors of nuclear receptor binding SET domain protein 2 (NSD2) in an RCH-ACV wild type WT cells (2C) (AID 1645877); note: nearly all actives have a fitted effect of over 70% in size; note: potency is the fitted concentration of half-maximal effect; for activity change, negative = cell killing: % is set by controls: 0 for no effect and ±100 for the full control effect", "conditions": "RCH-ACV NSD2 WT (2C) viability, CellTiter-Glo, 72 h; series mostly up to 44.9 µM; activity change, negative = cell killing: at the top concentration", "values": [
      {"smiles": "Cc1cc(SCc2sc(-c3ccc(C(F)(F)F)c(F)c3)nc2C)ccc1OCC(=O)O", "activity change, negative = cell killing": "-9.08% (inactive)"},
      {"smiles": "CC(C)(C)NCC(O)c1cc(Cl)c(N)c(Cl)c1", "note": "(stereo unspecified)", "outcome": "inactive"},
      {"smiles": "N#CC(C#N)=Cc1ccc(O)c(O)c1", "Potency": "10.6 µM (active)"},
      {"smiles": "Oc1ccc(Cl)cc1Cc1ccccc1", "Potency": "34.7 µM (active)"},
      {"smiles": "c1ccc(C2CC2)c(OCC2=NCCN2)c1", "activity change, negative = cell killing": "-24% (inactive)"},
      {"smiles": "CC[C@@H](CO)NC(=O)[C@@H]1C=C2c3cccc4[nH]cc(c34)C[C@H]2N(C)C1", "activity change, negative = cell killing": "-20.8% (inactive)"},
      {"smiles": "COC[C@@H](NC(C)=O)C(=O)NCc1ccccc1", "Potency": "inactive"},
      {"smiles": "CC(CCc1ccccc1)NC(C)C(O)c1ccc(O)cc1", "note": "(stereo unspecified)", "activity change, negative = cell killing": "-20.8% (inactive)"},
      {"smiles": "CC(C)=CC1C(C(=O)OCc2cccc(Oc3ccccc3)c2)C1(C)C", "note": "(stereo unspecified)", "activity change, negative = cell killing": "-12.7% (inactive)"},
      {"smiles": "c1ccc2c(c1)OCC(C1=NCCN1)O2", "note": "(stereo unspecified)", "Potency": "7.5 µM (active)"},
      {"smiles": "CCC(C(N)=O)N1CCCC1=O", "note": "(stereo unspecified)", "activity change, negative = cell killing": "3.38% (inactive)"},
      {"smiles": "C[C@]12CCC(=O)C(O)=C1CC[C@@H]1[C@@H]2CC[C@]2(C)C(=O)CC[C@@H]12", "Potency": "inactive"},
      {"smiles": "Cc1sc2c(c1C)C(c1ccc(Cl)cc1)=N[C@@H](CC(=O)OC(C)(C)C)c1nnc(C)n1-2", "Potency": "0.263 µM (active)"},
      {"smiles": "CC(=O)Nc1cc([As](=O)(O)O)ccc1O", "activity change, negative = cell killing": "3.44% (inactive)"},
      {"smiles": "O=C1NCN(c2ccccc2)C12CCN(CC1COc3ccccc3O1)CC2", "note": "(stereo unspecified)", "activity change, negative = cell killing": "-12.3% (inactive)"},
      {"smiles": "COc1ccc(C(=O)c2c(C)n(CCN3CCOCC3)c3ccccc23)cc1", "Potency": "18.8 µM (active)"},
      {"smiles": "CNC(=O)c1ccc(N2C(=S)N(c3ccc(C#N)c(C(F)(F)F)c3)C(=O)C23CCC3)cc1F", "Potency": "16.6 µM (active)"},
      {"smiles": "O=C(O)P(=O)(O)O", "Potency": "inactive"},
      {"smiles": "CC(C)NCC(O)c1ccccc1Cl", "note": "(stereo unspecified)", "outcome": "inactive"},
      {"smiles": "C[C@]12CC[C@H]3[C@@H](CCC4=CC(=O)CC[C@@H]43)[C@@H]1CC[C@@H]2OC(=O)CCc1ccccc1", "activity change, negative = cell killing": "-0.869% (inactive)"}
    ]},
    {"target": "Rap guanine nucleotide exchange factor 3 (Homo sapiens) (UniProt O95398)", "sequence (O95398 whole entry, looked up)": "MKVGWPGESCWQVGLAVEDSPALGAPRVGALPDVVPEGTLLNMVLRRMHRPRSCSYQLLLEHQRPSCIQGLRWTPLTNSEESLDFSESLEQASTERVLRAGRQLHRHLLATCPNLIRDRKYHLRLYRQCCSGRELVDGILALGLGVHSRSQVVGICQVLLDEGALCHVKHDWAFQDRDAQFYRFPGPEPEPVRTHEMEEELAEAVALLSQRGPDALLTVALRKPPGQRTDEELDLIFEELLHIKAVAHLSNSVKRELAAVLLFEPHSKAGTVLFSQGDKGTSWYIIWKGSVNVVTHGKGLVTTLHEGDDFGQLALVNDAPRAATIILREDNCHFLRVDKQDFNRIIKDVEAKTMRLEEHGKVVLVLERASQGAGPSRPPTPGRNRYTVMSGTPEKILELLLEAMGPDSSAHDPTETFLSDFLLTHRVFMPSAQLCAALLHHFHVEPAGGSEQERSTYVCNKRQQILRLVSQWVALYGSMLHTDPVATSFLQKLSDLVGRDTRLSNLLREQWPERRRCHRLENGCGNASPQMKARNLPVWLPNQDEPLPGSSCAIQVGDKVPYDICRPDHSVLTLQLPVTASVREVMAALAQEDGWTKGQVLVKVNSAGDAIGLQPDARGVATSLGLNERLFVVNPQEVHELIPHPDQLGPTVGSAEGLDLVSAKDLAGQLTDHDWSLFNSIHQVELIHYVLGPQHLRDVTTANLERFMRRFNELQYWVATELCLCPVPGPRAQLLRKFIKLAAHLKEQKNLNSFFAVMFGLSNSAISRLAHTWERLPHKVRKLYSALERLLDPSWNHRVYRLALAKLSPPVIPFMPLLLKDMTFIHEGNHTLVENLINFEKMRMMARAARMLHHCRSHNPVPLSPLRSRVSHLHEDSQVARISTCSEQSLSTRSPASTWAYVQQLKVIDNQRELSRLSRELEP", "test": "Confirmatory qHTS for agonist of cAMP-regulated guanine nucleotide exchange factor 3 (EPAC1) (AID 1645881);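 note: EPAC1 catalysed release of BODIPY-GDP from Rap1B seen as fluorescence loss; nearly all actives have a fitted effect of over 75% in size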", "conditions": "EPAC1 Rap1B BODIPY-GDP exchange fluorescence, 100% = cAMP control response; series mostly up to 154 µM; activation: at the top concentration", "values": [
      {"smiles": "Oc1cc(Cl)ccc1Oc1ccc(Cl)cc1Cl", "activation": "9.94% [at 314 µM] (inactive)"},
      {"smiles": "CC(C)=CC1C(C(=O)OCc2cccc(Oc3ccccc3)c2)C1(C)C", "note": "(stereo unspecified)", "activation": "6.48% (inactive)"},
      {"smiles": "O=c1[nH]c2ccccc2n1C1CCN(CCCC(c2ccc(F)cc2)c2ccc(F)cc2)CC1", "activation": "3.17% (inactive)"}
    ]},
    {"target": "Catechol O-methyltransferase (Homo sapiens) (UniProt P21964)", "sequence (P21964 whole entry, looked up)": "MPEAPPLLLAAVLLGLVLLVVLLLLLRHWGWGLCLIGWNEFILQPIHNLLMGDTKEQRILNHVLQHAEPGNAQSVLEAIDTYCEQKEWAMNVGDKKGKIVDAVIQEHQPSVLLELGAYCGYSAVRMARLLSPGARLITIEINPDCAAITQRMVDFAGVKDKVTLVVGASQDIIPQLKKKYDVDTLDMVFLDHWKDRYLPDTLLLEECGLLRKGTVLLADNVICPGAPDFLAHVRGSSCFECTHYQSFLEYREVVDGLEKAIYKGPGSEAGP", "test": "Confirmatory Screen for Target Class Profiling of Small Molecule Inhibitors of Methyltransferases (AID 1745852)", "conditions": "MTase-Glo luminescence, SAH detection, recombinant enzyme; measured here: COMT max response; stronger effect = lower value", "units": {"activity": "%"}, "values": [
      {"smiles": "N#CC(C#N)=Cc1ccc(O)c(O)c1", "activity": 34.9},
      {"smiles": "CC(C)=CCOc1c2occc2cc2ccc(=O)oc12", "activity": -8.52},
      {"smiles": "CC[C@@H](CO)NC(=O)[C@@H]1C=C2c3cccc4c3c(cn4C)C[C@H]2N(C)C1", "activity": 1.79}
    ]}
  ]
}
